Our source for the binding signal values is publication PMC9838217, “Structure of SALL4 zinc finger domain reveals link between AT-rich DNA binding and Okihiro syndrome”.

Changes are numbered by the printed parent chain.

In the first experiment the target is T1, SALL4 ZFC4 WT (HT-SELEX) (Mus musculus, UniProt Q8BX22 870-940).
T1 sequence: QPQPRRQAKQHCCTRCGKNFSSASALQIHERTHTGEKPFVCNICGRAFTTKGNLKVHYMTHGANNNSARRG
As to the kind of experiment: HT-SELEX; high values mean tight binding. Conditions: protein: recombinant; vector His6-GST; dsDNA, one strand shown. The procedure, abridged:
(§1)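 DNA from a random library (1.5 µg in the first cycle, 200 ng afterwards) was incubated with purified recombinant mouse SALL4 zinc finger cluster 4, residues 870–940 (1 µg), for 10 min at room temperature in 100 µl buffer: 10 mM Tris–HCl pH 7.5, 50 mM NaCl, poly(dI-dC), DTT. Bound complexes were pulled down on Ni2+ beads, washed and PCR-amplified, and the selection was repeated for up to 6 cycles in triplicate. MiSeq reads were scanned for 6-mers, and binding signal is each canonical k-mer's read fraction as fold change over the initial random library.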
Consider ATCCTG, for which the binding signal was 0.879 ± 0.0324 fold-change vs cycle 0.

Take ACTCCA: the binding signal was found to be 0.896 ± 0.0264 fold-change vs cycle 0.

For the sequence AAATGG, the binding signal turned out to be 1.11 ± 0.029 fold-change vs cycle 0.

As to ATGCAA, the binding signal was 1.2 ± 0.113 fold-change vs cycle 0.

Turning to ATGGAG, the binding signal was 0.932 ± 0.0365 fold-change vs cycle 0.

GCATAA: the binding signal worked out at 1.13 ± 0.0858 fold-change vs cycle 0.

For ACTGAG, the binding signal is 0.855 ± 0.0344 fold-change vs cycle 0.

Take CATCTC: the binding signal is 0.879 ± 0.041 fold-change vs cycle 0.

The target of a further experiment is T2, SALL4 ZFC4 R900W (HT-SELEX) (Mus musculus, UniProt Q8BX22 870-940, R900W).
T2 sequence: T1 sequence with R31W
As to the kind of experiment: HT-SELEX; high values mean tight binding. The conditions noted are these: protein: recombinant; vector His6-GST; dsDNA, one strand shown. A digest of the protocol: as §1
Take ACGTCG: the binding signal stood at 0.298 ± 0.0109 fold-change vs cycle 0.

In the case of GTGCAC, the binding signal was 0.313 ± 0.0179 fold-change vs cycle 0.

GATGGC: the binding signal stood at 0.36 ± 0.0133 fold-change vs cycle 0.

Regarding GAGCGC, the binding signal was found to be 0.088 ± 0.00871 fold-change vs cycle 0.

Consider CCCACG, for which the binding signal stood at 0.214 ± 0.0117 fold-change vs cycle 0.

As for CGGGAG, the binding signal is 0.27 ± 0.0161 fold-change vs cycle 0.

As for CGAAGC, the binding signal was 0.325 ± 0.00517 fold-change vs cycle 0.

As to CAGCCA, the binding signal was determined as 0.309 ± 0.0234 fold-change vs cycle 0.

As for CTTGGC, the binding signal is 0.308 ± 0.0227 fold-change vs cycle 0.

On to AGCCAC, for which the binding signal was found to be 0.315 ± 0.0294 fold-change vs cycle 0.

Turning to GAGCCC, the binding signal was found to be 0.184 ± 0.0121 fold-change vs cycle 0.

For the sequence CGAGCA, the binding signal is 0.299 ± 0.00719 fold-change vs cycle 0.

In the case of ACGCAC, the binding signal stood at 0.27 ± 0.0299 fold-change vs cycle 0.

As for ACCCCG, the binding signal was determined as 0.242 ± 0.00886 fold-change vs cycle 0.

In the case of CGGCAC, the binding signal came out at 0.0866 ± 0.0073 fold-change vs cycle 0.

In the case of GGCAAC, the binding signal is 0.322 ± 0.0219 fold-change vs cycle 0.

Consider CCCCCC, for which the binding signal was 0.217 ± 0.0203 fold-change vs cycle 0.

As to CCCCGG, the binding signal came out at 0.118 ± 0.0064 fold-change vs cycle 0.

As to TGCCCA, the binding signal was 0.29 ± 0.00772 fold-change vs cycle 0.

As to CGCCAG, the binding signal was 0.103 ± 0.00325 fold-change vs cycle 0.

Consider CGCGAC, for which the binding signal was found to be 0.088 ± 0.0103 fold-change vs cycle 0.

On to ACTGCC, for which the binding signal worked out at 0.333 ± 0.0151 fold-change vs cycle 0.

On to CACCGG, for which the binding signal was found to be 0.216 ± 0.0195 fold-change vs cycle 0.

As to GCTGGA, the binding signal was 0.37 ± 0.0454 fold-change vs cycle 0.

On to ACGGCG, for which the binding signal worked out at 0.0768 ± 0.0155 fold-change vs cycle 0.

GGCGCA: the binding signal is 0.0622 ± 0.0107 fold-change vs cycle 0.

Consider GCACGC, for which the binding signal came out at 0.0991 ± 0.0124 fold-change vs cycle 0.

For the sequence CCGCAG, the binding signal was found to be 0.123 ± 0.0191 fold-change vs cycle 0.

Regarding CCTGCG, the binding signal came out at 0.145 ± 0.0224 fold-change vs cycle 0.

Regarding GAGGGC, the binding signal is 0.201 ± 0.0133 fold-change vs cycle 0.

With CGCTCA, the binding signal amounted to 0.311 ± 0.0311 fold-change vs cycle 0.

For the sequence CGCTAG, the binding signal was 0.338 ± 0.0234 fold-change vs cycle 0.

Another experiment concerns the target T3, SALL4 ZFC4 G921D (HT-SELEX) (Mus musculus, UniProt Q8BX22 870-940, G921D).
T3 sequence: T1 sequence with G52D
As to the kind of experiment: HT-SELEX; high values mean tight binding. The conditions noted are these: protein: recombinant; vector His6-GST; dsDNA, one strand shown. A digest of the protocol: as §1
Turning to ACGTCG, the binding signal was found to be 0.438 ± 0.0515 fold-change vs cycle 0.

As to GTGCAC, the binding signal was determined as 0.456 ± 0.0786 fold-change vs cycle 0.

On to GATGGC, for which the binding signal stood at 0.489 ± 0.0668 fold-change vs cycle 0.

GAGCGC: the binding signal was determined as 0.196 ± 0.0698 fold-change vs cycle 0.

Take ATCCTG: the binding signal amounted to 1.02 ± 0.0414 fold-change vs cycle 0.

For CCCACG, the binding signal was found to be 0.319 ± 0.0528 fold-change vs cycle 0.

For the sequence CGGGAG, the binding signal is 0.381 ± 0.0867 fold-change vs cycle 0.

For ACTCCA, the binding signal was found to be 1.03 ± 0.0296 fold-change vs cycle 0.

As for CGAAGC, the binding signal was 0.474 ± 0.0622 fold-change vs cycle 0.

As to CAGCCA, the binding signal is 0.442 ± 0.0984 fold-change vs cycle 0.

Regarding CTTGGC, the binding signal is 0.45 ± 0.0809 fold-change vs cycle 0.

In the case of AGCCAC, the binding signal stood at 0.473 ± 0.0855 fold-change vs cycle 0.

Take GAGCCC: the binding signal stood at 0.331 ± 0.0823 fold-change vs cycle 0.

Turning to CGAGCA, the binding signal was 0.447 ± 0.0658 fold-change vs cycle 0.

AAATGG: the binding signal worked out at 1.16 ± 0.0413 fold-change vs cycle 0.

For ACGCAC, the binding signal turned out to be 0.404 ± 0.0719 fold-change vs cycle 0.

Consider ATGCAA, for which the binding signal was determined as 1.18 ± 0.0528 fold-change vs cycle 0.

For the sequence ATGGAG, the binding signal came out at 1.04 ± 0.0381 fold-change vs cycle 0.

For ACCCCG, the binding signal came to 0.353 ± 0.0765 fold-change vs cycle 0.

In the case of CGGCAC, the binding signal turned out to be 0.207 ± 0.0784 fold-change vs cycle 0.

For GGCAAC, the binding signal came out at 0.438 ± 0.0577 fold-change vs cycle 0.

For CCCCCC, the binding signal worked out at 0.314 ± 0.0628 fold-change vs cycle 0.

With CCCCGG, the binding signal came out at 0.224 ± 0.0627 fold-change vs cycle 0.

As for TGCCCA, the binding signal is 0.437 ± 0.0679 fold-change vs cycle 0.

Take CGCCAG: the binding signal stood at 0.214 ± 0.0676 fold-change vs cycle 0.

Take CGCGAC: the binding signal was found to be 0.202 ± 0.0599 fold-change vs cycle 0.

For the sequence GCATAA, the binding signal amounted to 1.105 ± 0.0098 fold-change vs cycle 0.

As for ACTGCC, the binding signal worked out at 0.469 ± 0.0726 fold-change vs cycle 0.

Regarding ACTGAG, the binding signal stood at 1.01 ± 0.0137 fold-change vs cycle 0.

As for CACCGG, the binding signal was 0.331 ± 0.0683 fold-change vs cycle 0.

Consider GCTGGA, for which the binding signal is 0.484 ± 0.0925 fold-change vs cycle 0.

Turning to ACGGCG, the binding signal was 0.177 ± 0.0582 fold-change vs cycle 0.

On to GGCGCA, for which the binding signal is 0.16 ± 0.0742 fold-change vs cycle 0.

On to GCACGC, for which the binding signal came to 0.21 ± 0.063 fold-change vs cycle 0.

For the sequence CCGCAG, the binding signal amounted to 0.234 ± 0.0772 fold-change vs cycle 0.

Take CCTGCG: the binding signal is 0.246 ± 0.0829 fold-change vs cycle 0.

GAGGGC: the binding signal was 0.323 ± 0.085 fold-change vs cycle 0.

CGCTCA: the binding signal amounted to 0.445 ± 0.0603 fold-change vs cycle 0.

CGCTAG: the binding signal is 0.465 ± 0.071 fold-change vs cycle 0.

Consider CATCTC, for which the binding signal stood at 1.01 ± 0.0361 fold-change vs cycle 0.
